The results in this text go back to PubChem BioAssay.

The source made the active and inactive calls.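 The calls were made as follows, unless noted: active = inhibition of the reporter signal at or above 50%; inactive = inhibition below 50%.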

A short description of test [1]: inhibitors of TNFa-induced NFkB p65 translocation, primary screen, imaging, HUVEC, MLSMR starter and 10KST1 sets (AID 438;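 active = inhibition above 20% together with a positive visual image hit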;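 also: compound added about 3h40 before a 20 min TNFalpha stimulation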;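 as to inhibition: signal is the nuclear over cytoplasmic p65 intensity ratio per well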). The settings on record: HUVEC TNFa-induced p65 nuclear translocation; cell count: measured here: nuclei count (cytotoxicity indicator), at 2.08 µM; inhibition: at 2 µM, stronger effect = higher value, 0% TNFa-plus-vehicle, 100% no-TNFa wells.
Test [2] in a line: inhibitors of mutant huntingtin aggregation, primary screen, imaging, exon1htt(103Q)mCFP cells, high-content imaging (AID 483;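 active = visual image review flags a hit and inhibition of aggregation exceeds 20%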;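 also: compound exposure lasted 3 days before fixation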;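 as to nuclei count: percent of the per-plate median nuclei count of sample wells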). The settings on record: exon1htt(103Q)mCFP cell line, aggregate imaging, at 2 µM; inhibition of aggregation: stronger effect = higher value; nuclei count: measured here: cell count, toxicity.
Test [3] can be described thus: inhibitors of E-selectin induction by TNFa, primary screen, imaging, HUVEC, immunofluorescence, MLSMR starter and 10KST1 sets (AID 487;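 active = visually confirmed hit in the image check and inhibition above 20%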;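 as to inhibition: signal is fraction of cell area covered by stained E-selectin grains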;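 as to nuclei count: 100% = median nuclei count of all wells on the same plate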). The settings on record: HUVEC TNFalpha-induced E-selectin immunofluorescence imaging, at 2 µM; inhibition: stronger effect = higher value; nuclei count: measured here: cell number, toxicity.
The target in test [4] is Voltage-gated potassium channel subunit beta-2 (Rattus norvegicus) (UniProt P62483). Description: KvBeta enzyme negative modulators, primary screen, biochemical, NADPH fluorescence (AID 622;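 active = fluorescence slope higher than the sample average by over 3 SD, cut at about -0.22 in these data, passing the limit was not always enough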;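 also: slope of raw intensity against log time taken from 70 to 1610 s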). The following applies: recombinant KvBeta, 4-cyanobenzaldehyde reduction, at 10 µM, stronger effect = higher value.
Sequence of Voltage-gated potassium channel subunit beta-2 (Rattus norvegicus) (P62483 whole entry, looked up): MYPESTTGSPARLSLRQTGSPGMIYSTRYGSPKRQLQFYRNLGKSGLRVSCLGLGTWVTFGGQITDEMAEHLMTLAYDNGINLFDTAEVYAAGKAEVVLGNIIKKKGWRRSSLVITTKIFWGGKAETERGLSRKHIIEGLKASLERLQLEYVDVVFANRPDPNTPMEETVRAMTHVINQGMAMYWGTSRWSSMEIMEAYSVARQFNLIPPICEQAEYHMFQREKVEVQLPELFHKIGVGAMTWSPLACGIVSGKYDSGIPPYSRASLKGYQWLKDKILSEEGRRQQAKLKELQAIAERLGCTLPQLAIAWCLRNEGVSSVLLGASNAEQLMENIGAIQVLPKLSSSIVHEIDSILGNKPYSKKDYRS
The target is the same in test [5]. Briefly: KvBeta positive modulators, primary screen, biochemical, NADPH fluorescence (AID 623;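 active = NADPH fluorescence slope more negative than the mean of all samples by about 3 SD, 99.7% confidence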;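 also: fluorescence intensity change per second fitted from 20 to 320 s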). The settings on record: Recombinant KvBeta, NADPH fluorescence decrease slope, 10 min; at 10 µM; stronger effect = lower value.
Test [6] concerns the target Alpha-2C adrenergic receptor (Homo sapiens) (UniProt P18825). Description: modulators of alpha2C/GIRK thallium flux, primary screen, cell-based, HEK293 alpha2C/GIRK1/2 (AID 624;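 active = fluorescence slope after compound addition differing from the mean of all screened samples at 99.7% confidence, in either direction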;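 also: slope of fluorescence ratio to pre-addition baseline per second over 15 to 24 s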). The following applies: thallium flux BTC fluorescence, at 10 µM, actives lie on both sides.
Test [7] can be described thus: inhibitors of Sendai virus-induced IRF3 signaling, primary screen, TLR/RLR signaling modifier project, cell-based, Sendai virus stimulus, luciferase, 10K MLSCN set (AID 602276;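 active = inhibition at or above 50% at 10 µM; inactive = inhibition below 50%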;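 also: firefly luciferase from ISG56 promoter only with Renilla not read in this screen; 0% = Sendai virus plus DMSO and 100% = medium plus DMSO without virus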). The settings on record: HEK293 RL24 IRF3 luciferase reporter, at 10 µM, stronger effect = higher value.
Test [8] can be described thus: inhibitors of poly I:C-induced TLR3 signaling, primary screen, cell-based, poly I:C stimulus, luciferase, 10K MLSCN set (AID 602277). The settings on record: HEK293-TLR3 RL24 IRF3 luciferase reporter, at 10 µM, stronger effect = higher value. For orientation: In a reporter assay the amount or activity of a reporter protein is the signal.

Sequence of Alpha-2C adrenergic receptor (Homo sapiens) (P18825 whole entry, looked up): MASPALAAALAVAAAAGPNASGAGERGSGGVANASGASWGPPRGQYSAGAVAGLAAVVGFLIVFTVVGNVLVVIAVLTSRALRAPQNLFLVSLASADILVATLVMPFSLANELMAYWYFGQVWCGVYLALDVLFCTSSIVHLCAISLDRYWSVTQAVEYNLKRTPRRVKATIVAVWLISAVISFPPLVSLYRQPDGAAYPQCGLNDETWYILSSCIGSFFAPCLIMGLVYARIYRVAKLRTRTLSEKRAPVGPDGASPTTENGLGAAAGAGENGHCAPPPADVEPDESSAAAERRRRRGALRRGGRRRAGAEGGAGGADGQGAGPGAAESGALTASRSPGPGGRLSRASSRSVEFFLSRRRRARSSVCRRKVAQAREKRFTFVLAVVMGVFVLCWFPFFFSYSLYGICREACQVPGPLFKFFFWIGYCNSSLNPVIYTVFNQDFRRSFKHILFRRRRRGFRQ

One may read the inhibition as the drop in the measured response relative to a control, in per cent. For the compound `O=C(O)C1CC=CCC1C(=O)Nc1cccc(C(=O)N2CCCCC2)c1` (stereo not drawn), in test [1], the cell count came to 419. In addition, the inhibition in test [1] was 6.1% (inactive); in test [3], -158% (inactive); in test [7] it was 0.562% (inactive); in test [8], -0.512% (inactive). For the same compound, the inhibition of aggregation in test [2] is -11.9% (inactive). The results for the nuclei count in test [2] and in test [3] were 109% and 115%, respectively. The fluorescence slope in test [4] is -0.427 (inactive). Moreover, the NADPH fluorescence slope in test [5] is -4.3e-05 (inactive). Besides, in test [6], the slope was 0.00595 (inactive).

With `COC(=O)C(CC(C)C)NC(=O)CSc1nc(-c2ccccc2)c(C#N)c(=O)[nH]1` (stereo not drawn), the cell count in test [1] stood at 467. The inhibition in test [1] was -10.9% (inactive); in test [3], -3.8% (inactive); in test [7], 15.4% (inactive); in test [8], 28.8% (inactive). Besides, the inhibition of aggregation in test [2] is -13% (inactive). In addition, the nuclei count in test [2] came to 64.5%; in test [3] it was 81.7%. Also, the fluorescence slope in test [4] was -0.402 (inactive). Moreover, in test [5], the NADPH fluorescence slope was -0.000101 (inactive). Besides, the slope in test [6] is 0.0059 (inactive).

With `CN=C(Nc1cc(C)nn1-c1ccccc1)c1ccccc1`, the cell count in test [1] came out at 455. For the same compound, the inhibition in test [1] was 0.5% (inactive); in test [3] it was 23% (inactive); in test [7], 12.8% (inactive); in test [8] it was 17.1% (inactive). Besides, the inhibition of aggregation in test [2] was -5.8% (inactive). In addition, the nuclei count in test [2] was determined as 114%; in test [3], 90.5%. Besides, the fluorescence slope in test [4] is -0.519 (inactive). The NADPH fluorescence slope in test [5] was -2.6e-05 (inactive). Further, the slope in test [6] was 0.00474 (inactive).

With `O=c1[nH]c2ccc(Br)cc2c(-c2ccccc2)c1N1CCOCC1`, the cell count in test [1] is 728. Further, the inhibition in test [1] is -8% (inactive); in test [3], -12% (inactive); in test [7], -7.49% (inactive); in test [8], -16.4% (inactive). In addition, the inhibition of aggregation in test [2] was -1.1% (inactive). The values for the nuclei count in test [2] and in test [3] were 88.6% and 119%, respectively. The fluorescence slope in test [4] was -0.396 (inactive). Besides, the NADPH fluorescence slope in test [5] was 2.9e-05 (inactive). In addition, the slope in test [6] was 0.00458 (inactive).

Consider `CSc1ccc(-c2nc(CSCC(=O)N3CCOCC3)c(C)o2)cc1`, for which the cell count in test [1] worked out at 243. Moreover, the inhibition in test [1] was 2.7% (inactive); in test [3], -16.1% (inactive); in test [7], -23.3% (inactive); in test [8], -88.4% (inactive). Also, in test [2], the inhibition of aggregation was -6% (inactive). Moreover, the values for the nuclei count in test [2] and in test [3] were 89.5% and 101%, respectively. Moreover, in test [4], the fluorescence slope was -0.523 (inactive). Further, the NADPH fluorescence slope in test [5] was -5.8e-05 (inactive). Besides, the slope in test [6] was 0.00525 (inactive).

Take `CCc1nnc(NC(=O)CSc2nnc(-c3ccc(OC)cc3)n2C)s1`: in test [1], the cell count is 648. Further, the inhibition is 14.3% (inactive) in test [1], 5.4% (inactive) in test [3], 12.5% (inactive) in test [7] and 20.1% (inactive) in test [8]. For the same compound, the inhibition of aggregation in test [2] was 21.9% (inactive). For the same compound, the nuclei count in test [2] stood at 66.3%; in test [3] it was 112%. For the same compound, the fluorescence slope in test [4] is -0.609 (inactive). Also, the NADPH fluorescence slope in test [5] was -3e-05 (inactive). Further, the slope in test [6] was 0.00434 (inactive).

Take `CCN(CC)S(=O)(=O)c1ccc2c(c1)nc(SCC(=O)NC1CC1)n2-c1ccccc1OC`: the cell count in test [1] is 531. In addition, the inhibition in test [1] is -14.3% (inactive); in test [3], -137% (inactive); in test [7] it was 14.2% (inactive); in test [8], 48.2% (inactive). Also, the inhibition of aggregation in test [2] is 9.5% (inactive). Further, the nuclei count in test [2] turned out to be 109%; in test [3] it was 125%. In addition, the fluorescence slope in test [4] is -0.598 (inactive). Moreover, the NADPH fluorescence slope in test [5] was -7.2e-06 (inactive). For the same compound, the slope in test [6] was 0.00577 (inactive).

In the case of `COc1ccccc1CNC(=O)C1CCC(CNc2c(N3CCOCC3)c(=O)c2=O)CC1` (stereo not drawn), in test [1], the cell count turned out to be 739. Besides, the inhibition is -14.6% (inactive) in test [1], -1.3% (inactive) in test [3], 1.39% (inactive) in test [7] and 17.5% (inactive) in test [8]. Besides, the inhibition of aggregation in test [2] was 22.5% (inactive). Moreover, the nuclei count is 105% in test [2] and 122% in test [3]. In addition, the fluorescence slope in test [4] was -0.592 (inactive). Also, the NADPH fluorescence slope in test [5] was -3e-05 (inactive). Moreover, the slope in test [6] is 0.00599 (inactive).

For the compound `CCc1nc2sc(C)c(C)c2c(=O)n1CCO`, the cell count in test [1] turned out to be 396. Moreover, the inhibition in test [1] is 7.2% (inactive); in test [3], -64.6% (inactive); in test [7], 5.69% (inactive); in test [8], 32% (inactive). The inhibition of aggregation in test [2] is 10.8% (inactive). Further, the nuclei count in test [2] worked out at 81.4%; in test [3], 103%. Besides, in test [4], the fluorescence slope was -0.422 (inactive). In test [5], the NADPH fluorescence slope was 1.1e-05 (inactive). In addition, in test [6], the slope was 0.00292 (inactive).

Consider `O=C(CSc1nnc(-c2ccncc2)n1-c1ccc(F)cc1)NC(=O)NCc1ccco1`, for which, in test [1], the cell count stood at 537. Moreover, the inhibition was -13.7% (inactive) in test [1], -65.7% (inactive) in test [3], 10.1% (inactive) in test [7] and 15.2% (inactive) in test [8]. Moreover, the inhibition of aggregation in test [2] is -9.8% (inactive). Also, the results for the nuclei count in test [2] and in test [3] were 100% and 149%, respectively. The fluorescence slope in test [4] is -0.46 (inactive). For the same compound, in test [5], the NADPH fluorescence slope is -0.000317 (inactive). For the same compound, the slope in test [6] is 0.00513 (inactive).

On to `O=C(Cn1cnc2c(cnn2-c2ccccc2)c1=O)NCCc1ccccc1`, for which the cell count in test [1] came to 441. The inhibition in test [1] was 3.5% (inactive); in test [3] it was -25% (inactive); in test [7] it was 10.8% (inactive); in test [8], 17.4% (inactive). For the same compound, in test [2], the inhibition of aggregation is -9.4% (inactive). Moreover, the nuclei count in test [2] was found to be 112%; in test [3] it was 113%. Moreover, the fluorescence slope in test [4] is -0.535 (inactive). Moreover, the NADPH fluorescence slope in test [5] is -6.8e-07 (inactive). In test [6], the slope is 0.00728 (inactive).

Take `COc1ccccc1-c1nnc(SCc2ccccn2)n1C`: in test [1], the cell count amounted to 307. Moreover, the inhibition in test [1] was 7.6% (inactive); in test [3] it was -25.6% (inactive); in test [7], -14.7% (inactive); in test [8], -10.3% (inactive). The inhibition of aggregation in test [2] is -5.8% (inactive). Besides, the nuclei count in test [2] came to 97.6%; in test [3], 104%. Moreover, the fluorescence slope in test [4] was -0.581 (inactive). For the same compound, the NADPH fluorescence slope in test [5] was 0.000106 (inactive). The slope in test [6] was 0.0056 (inactive).

`CCOc1cc(S(=O)(=O)N2CCC(Cc3ccccc3)CC2)c(OCC)cc1-n1cnnn1`: in test [1], the cell count was 517. In addition, the inhibition in test [1] is 1.9% (inactive); in test [3], -119% (inactive); in test [7], -0.144% (inactive); in test [8], 10.4% (inactive). Also, the inhibition of aggregation in test [2] is -5.6% (inactive). Further, the nuclei count in test [2] came to 103%; in test [3], 178%. In addition, in test [4], the fluorescence slope is -0.613 (inactive). For the same compound, the NADPH fluorescence slope in test [5] was 9.5e-06 (inactive). Moreover, in test [6], the slope was 0.0103 (inactive).
